Measured values reported in PubChem BioAssay (Tox21).
Several values for one entry are separate records, joined by “and”; a condition that tells them apart may be missing. Identical values can stand only once. Inconclusive results are not listed. Activity calls are given as the source filed them. Unless noted, calls come from the whole dose curve; as a rule, active = well fitted curve in the direction sought with a large enough effect in the repeat runs; inconclusive = weak or mixed curves; inactive = no such curve, though single readings can be large; an effect the other way counts as inactive or inconclusive.

Assays:
[1] = qHTS assay to identify small molecule agonists of the peroxisome proliferator-activated receptor delta (PPARd) signaling pathway - cell viability counter screen (AID 743211); note: nearly all actives have a fitted effect of over 55% in size; note: potency is the fitted concentration of half-maximal effect
Method in brief: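 Tox21 library compounds, delivered in DMSO, were incubated 17 h with PPARd-bla HEK293H cells; cytotoxicity was taken from CellTiter-Glo luminescence read 30 min after reagent addition.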

[2] = qHTS assay to identify small molecule antagonists of the peroxisome proliferator-activated receptor delta (PPARd) signaling pathway - cell viability counter screen (AID 743213); note: nearly all actives have a fitted effect of over 50% in size; note: potency is the fitted concentration of half-maximal effect
Method in brief: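 HEK293H cells with the PPARd UAS-bla reporter, co-treated 17 h at 37 C with compounds and L165041 (300 nM final), were lysed with CellTiter-Glo. Luminescence indicated viable cell content.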

[3] = molecular target: Peroxisome proliferator-activated receptor delta (Homo sapiens) (UniProt Q03181); assay: qHTS assay to identify small molecule antagonists of the peroxisome proliferator-activated receptor delta (PPARd) signaling pathway (AID 743215; active = well fitted inhibition curve with a large enough effect in the signal ratio in the repeat runs, not every such curve was filed as active; the % refers to the signal ratio;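 note: cells stimulated with agonist L165041 at 300 nM final during compound exposure; series mostly up to about 62 µM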)
Chain of Peroxisome proliferator-activated receptor delta (Homo sapiens) (Q03181 whole entry, looked up): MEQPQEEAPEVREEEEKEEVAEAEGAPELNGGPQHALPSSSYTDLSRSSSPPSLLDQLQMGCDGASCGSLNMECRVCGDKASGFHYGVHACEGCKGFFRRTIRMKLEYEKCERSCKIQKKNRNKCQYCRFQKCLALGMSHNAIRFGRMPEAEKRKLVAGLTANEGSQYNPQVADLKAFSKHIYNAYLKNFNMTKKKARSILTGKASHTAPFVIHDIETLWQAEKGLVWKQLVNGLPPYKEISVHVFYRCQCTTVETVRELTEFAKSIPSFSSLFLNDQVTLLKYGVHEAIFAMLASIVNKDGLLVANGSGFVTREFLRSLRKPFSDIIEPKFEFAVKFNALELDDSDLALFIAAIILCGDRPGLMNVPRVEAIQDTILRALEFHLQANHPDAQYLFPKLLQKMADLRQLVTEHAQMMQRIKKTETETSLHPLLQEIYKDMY
Method in brief: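 Fluorescence from cleaved LiveBLAzer B/G FRET substrate (2 h, room temperature) reports PPARd-driven beta-lactamase in HEK293H UAS-bla cells. Cells had been treated 17 h at 37 C with compound plus 300 nM final L165041.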

[4] = qHTS assay to identify small molecule agonists of the farnesoid-X-receptor (FXR) signaling pathway - cell viability counter screen (AID 743218); note: nearly all actives have a fitted effect of over 45% in size; note: potency is the fitted concentration of half-maximal effect
Method in brief: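 Readout: CellTiter-Glo luminescence, 30 min RT, multiplexed after the FXR-bla FRET reading. HEK 293T FXR-UAS-bla cells received compound 5 h post-plating and were incubated 16 h at 37 C.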

[5] = molecular target: Vitamin D3 receptor (Homo sapiens) (UniProt P11473); assay: qHTS assay to identify small molecule agonists of the vitamin D receptor (VDR) signaling pathway (AID 743222; calls by dose curve)
Chain of Vitamin D3 receptor (Homo sapiens) (P11473 whole entry, looked up): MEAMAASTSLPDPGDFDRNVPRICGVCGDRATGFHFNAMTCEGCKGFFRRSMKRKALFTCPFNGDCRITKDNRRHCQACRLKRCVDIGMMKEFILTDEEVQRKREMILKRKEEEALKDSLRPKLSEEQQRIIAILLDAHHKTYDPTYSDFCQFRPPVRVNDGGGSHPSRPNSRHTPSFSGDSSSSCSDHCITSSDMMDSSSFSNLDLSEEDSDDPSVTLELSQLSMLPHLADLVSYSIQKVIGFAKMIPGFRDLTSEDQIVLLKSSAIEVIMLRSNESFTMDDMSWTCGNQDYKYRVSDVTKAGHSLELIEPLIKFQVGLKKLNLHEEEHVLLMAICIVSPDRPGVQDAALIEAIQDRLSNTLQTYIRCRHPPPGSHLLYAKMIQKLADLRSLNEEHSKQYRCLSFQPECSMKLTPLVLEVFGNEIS
Method in brief: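 Following 4 h attachment at 37C, VDR-bla cells (2,000 per well) received DMSO-dissolved compounds or controls. After 16 h incubation, LiveBLAzer B/G FRET substrate was added and fluorescence read 2 h later at room temperature.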

[6] = molecular target: Vitamin D3 receptor (Homo sapiens) (UniProt P11473); assay: qHTS assay to identify small molecule antagonists of the vitamin D receptor (VDR) signaling pathway (AID 743223; active = well fitted inhibition curve with a large enough effect in the signal ratio in the repeat runs, not every such curve was filed as active; the % refers to the signal ratio; note: potency is the fitted concentration of half-maximal effect)
Method in brief: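 Quantitative HTS in VDR-bla reporter cells stimulated with 1alpha,25-dihydroxyvitamin D3, 3 nM final. Compound exposure 16 h, 37C, 5% CO2. Read-out: beta-lactamase FRET substrate fluorescence, 2 h RT.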

[7] = qHTS assay to identify small molecule agonists of the vitamin D receptor (VDR) signaling pathway - cell viability counter screen (AID 743224); note: nearly all actives have a fitted effect of over 50% in size; note: potency is the fitted concentration of half-maximal effect
Method in brief: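 In parallel with the bla FRET readout, cytotoxicity toward VDR-bla cells after 16 h compound exposure was assessed by CellTiter-Glo, with luminescence recorded after a 30 min room-temperature incubation.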

[8] = qHTS assay to identify small molecule antagonists of the vitamin D receptor (VDR) signaling pathway - cell viability counter screen (AID 743225); note: nearly all actives have a fitted effect of over 50% in size; note: potency is the fitted concentration of half-maximal effect
Method in brief: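 Same-well multiplex: following 16 h treatment of HEK 293T cells carrying a UAS-driven beta-lactamase reporter with compound and agonist (3 nM final), and a 2 h FRET substrate step, CellTiter-Glo was added and luminescence read after 30 min.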

[9] = qHTS assay to identify small molecule agonists of the NFkB signaling pathway - cell viability counter screen (AID 1159515; calls by dose curve; note: nearly all actives have a fitted effect of over 55% in size; note: potency is the fitted concentration of half-maximal effect)
Method in brief: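 Plate 2,000 NFkB-bla ME-180 cells/well; incubate overnight. Add compounds, 5 hr at 37 C. Add FRET substrate, 1.5 hr RT. Add CellTiter-Glo, 30 min RT; read luminescence.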

[10] = qHTS assay to identify small molecule agonists of the endoplasmic reticulum stress response signaling pathway (AID 1159516; active = well fitted activation curve with a large enough effect in the signal ratio in the repeat runs, not every such curve was filed as active; the % refers to the signal ratio)
Method in brief: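 Beta-lactamase expression from the ER stress response element in HeLa reporter cells is quantified with the LiveBLAzer B/G FRET substrate, read at 405 nm excitation after 2 hr at room temperature, following 5 hr compound treatment at 37 C.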

[11] = qHTS assay to identify small molecule antagonists of the retinoid-related orphan receptor gamma (ROR-gamma) signaling pathway - cell viability counter screen (AID 1159520); note: nearly all actives have a fitted effect of over 50% in size; note: potency is the fitted concentration of half-maximal effect
Method in brief: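 Tet-on ROR gamma CHO cells were given compounds for 2 hr, then doxycycline hyclate at 1 uM final, and incubated 16 hr at 37 C. Viability was measured as ATP content by CellTiter-Glo luminescence.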

[12] = molecular target: Nuclear receptor ROR-gamma (Homo sapiens) (UniProt P51449); assay: qHTS assay to identify small molecule antagonists of the retinoid-related orphan receptor gamma (ROR-gamma) signaling pathway (AID 1159521; note: nearly all actives have a fitted effect of over 50% in size; note: potency is the fitted concentration of half-maximal effect)
Method in brief: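 Inducible-expression reporter assay: doxycycline (1 uM final) switched on RORγ in CHO cells bearing a ROR response element-luciferase construct, with test compounds present from 2 h beforehand. Decreased luminescence after 16 h defined antagonist activity.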

[13] = qHTS assay to identify small molecule agonists of the AP-1 signaling pathway - cell viability counter screen (AID 1159525; calls by dose curve; note: nearly all actives have a fitted effect of over 55% in size; note: potency is the fitted concentration of half-maximal effect)
Method in brief: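 Same-well cytotoxicity counter screen of the Tox21 10K library in ME-180 cells. The readout is ATP-dependent luminescence after 5 h compound treatment. Data are normalised to DMSO and tetra n-octyl ammonium bromide controls.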

[14] = qHTS assay to identify small molecule agonists of the AP-1 signaling pathway (AID 1159526; calls by dose curve)
[15] = molecular target: Retinoic acid receptor RXR-alpha (Homo sapiens) (UniProt P19793); assay: qHTS assay to identify small molecule agonists of the RXR signaling pathway (AID 1159527; calls by dose curve; note: nearly all actives have a fitted effect of over 35% in size)
Chain of Retinoic acid receptor RXR-alpha (Homo sapiens) (P19793 whole entry, looked up): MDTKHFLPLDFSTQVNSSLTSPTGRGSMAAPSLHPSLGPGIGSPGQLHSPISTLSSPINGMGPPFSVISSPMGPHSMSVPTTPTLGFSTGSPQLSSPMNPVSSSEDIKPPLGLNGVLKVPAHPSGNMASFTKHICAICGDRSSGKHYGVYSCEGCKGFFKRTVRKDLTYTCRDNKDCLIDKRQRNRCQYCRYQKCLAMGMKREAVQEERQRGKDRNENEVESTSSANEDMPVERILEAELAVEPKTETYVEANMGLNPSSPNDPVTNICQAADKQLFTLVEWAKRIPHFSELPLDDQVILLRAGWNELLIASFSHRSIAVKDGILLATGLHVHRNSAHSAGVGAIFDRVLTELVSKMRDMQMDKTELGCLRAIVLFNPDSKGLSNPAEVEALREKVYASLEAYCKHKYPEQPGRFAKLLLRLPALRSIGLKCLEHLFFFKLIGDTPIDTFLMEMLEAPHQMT
Method in brief: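 Compounds in DMSO were added to RXR-alpha-UAS-bla HEK 293T cells kept in 2% charcoal-stripped serum, and incubated 16 hr at 37 C with 5% CO2. Reporter signal came from a 2 hr B/G FRET substrate step.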

[16] = molecular target: Bile acid receptor (Homo sapiens) (UniProt Q96RI1); assay: qHTS assay to identify small molecule antagonists of the farnesoid-X-receptor (FXR) signaling pathway (AID 743217; active = well fitted inhibition curve with a large enough effect in the signal ratio in the repeat runs, not every such curve was filed as active; the % refers to the signal ratio)
Chain of Bile acid receptor (Homo sapiens) (Q96RI1 whole entry, looked up): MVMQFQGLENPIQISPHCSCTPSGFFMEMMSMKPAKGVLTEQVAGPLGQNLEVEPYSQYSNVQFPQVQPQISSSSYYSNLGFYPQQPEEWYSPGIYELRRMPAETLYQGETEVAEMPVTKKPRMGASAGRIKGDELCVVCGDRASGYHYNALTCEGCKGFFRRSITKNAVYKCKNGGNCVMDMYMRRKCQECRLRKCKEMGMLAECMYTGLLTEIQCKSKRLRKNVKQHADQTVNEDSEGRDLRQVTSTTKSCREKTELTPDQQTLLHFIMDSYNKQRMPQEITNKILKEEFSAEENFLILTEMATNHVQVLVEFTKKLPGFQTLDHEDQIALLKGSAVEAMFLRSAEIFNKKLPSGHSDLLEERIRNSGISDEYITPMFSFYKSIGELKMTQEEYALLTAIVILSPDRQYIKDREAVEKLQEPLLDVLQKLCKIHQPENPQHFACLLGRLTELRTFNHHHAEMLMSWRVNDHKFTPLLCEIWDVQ
Method in brief: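 FRET fluorescence after 2 h room-temperature LiveBLAzer loading gives the readout. Prior step: FXR-bla HEK 293T cells, seeded and incubated 5 h, received test compounds plus 50 uM final CDCA for 16 h at 37 °C.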

[17] = molecular target: Bile acid receptor (Homo sapiens) (UniProt Q96RI1); assay: qHTS assay to identify small molecule agonists of the farnesoid-X-receptor (FXR) signaling pathway (AID 743220; active = well fitted activation curve with a large enough effect in the signal ratio in the repeat runs, not every such curve was filed as active; the % refers to the signal ratio)
Method in brief: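 FXR-UAS-bla HEK 293T cells carrying a UAS-driven beta-lactamase reporter were plated for 5 h at 37C/5% CO2, then exposed to DMSO-dissolved Tox21 10K compounds for 16 h at 37C. A LiveBLAzer B/G FRET substrate was loaded for 2 h at room temperature before fluorescence reading.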

[18] = qHTS assay to identify small molecule antagonists of the farnesoid-X-receptor (FXR) signaling pathway - cell viability counter screen (AID 743221; active = well fitted cell-killing curve with a large enough effect in the repeat runs, not every such curve was filed as active; note: nearly all actives have a fitted effect of over 50% in size)
Method in brief: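 Cytotoxicity is taken from ATP luminescence (CellTiter-Glo, 30 min, room temperature) in FXR-bla HEK 293T cells previously incubated 16 h at 37 C with compound and chenodeoxycholic acid at 50 uM final.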

[19] = molecular target: Peroxisome proliferator-activated receptor delta (Homo sapiens) (UniProt Q03181); assay: qHTS assay to identify small molecule agonists of the peroxisome proliferator-activated receptor delta (PPARd) signaling pathway (AID 743212; calls by dose curve)
Method in brief: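 Read-out: beta-lactamase FRET fluorescence after 2 h room-temperature incubation with LiveBLAzer B/G substrate. Cells were HEK293H carrying a UAS-bla reporter for PPARd, treated at 37 C with DMSO-dissolved compounds.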

Measured: Potency

Cn1c(-c2ccccc2)cc(-c2ccccc2)[n+]1C
inactive: [1] | [2] | [3] | [4] | [5] | [6] | [7] | [8] | [9] | [10] | [11] | [12] | [13] | [14] | [15]

CCC1(c2ccc(N)cc2)CCC(=O)NC1=O (centres undefined)
inactive: [1] | [2] | [16] | [4] | [17] | [5] | [6] | [7] | [9] | [10] | [11] | [12] | [13] | [14] | [15]

CC(C)COC(=O)c1ccccc1C(=O)OCC(C)C
inactive: [1] | [2] | [16] | [4] | [17] | [18] | [7] | [8] | [9] | [10] | [11] | [13] | [15]

O=[N+]([O-])c1ccc(Cl)c([N+](=O)[O-])c1
active: [1] 19.8 µM and 19.5 µM | [2] 24.9 µM and 19.5 µM | [4] 54.9 µM | [6] 22.2 µM and 21.9 µM | [7] 14 µM and 17.4 µM | [8] 19.8 µM and 19.5 µM | [9] 49.7 µM and 54.9 µM | [11] 49.3 µM and 21.7 µM | [12] 6.21 µM and 6.86 µM | [13] 35.2 µM and 34.7 µM

CCCCCCCCCCCCCl
inactive: [1] | [2] | [3] | [4] | [5] | [6] | [7] | [8] | [9] | [10] | [11] | [13] | [14] | [15]

Clc1cccc(C(Cl)(Cl)Cl)n1
inactive: [1] | [2] | [16] | [4] | [17] | [7] | [8] | [9] | [10] | [11] | [12] | [13] | [14] | [15]

CN(C)P(=O)(N(C)C)N(C)C
inactive: [1] | [19] | [2] | [3] | [16] | [4] | [17] | [18] | [5] | [6] | [7] | [8] | [9] | [10] | [11] | [13] | [14] | [15]
